Source: PubChem
Rab9 promoter act = qHTS Assay for Rab9 Promoter Activators | Huh7 Rab9 promoter-luciferase reporter, luminescence, 24 h | Potency, µM (doses to about 9.22 µM), without a hit: top-dose activation, negative = inhibition, hits mostly activators | hit rate 2.8% among 320,000 | AID 485297, 2010; note: % of control where 0% means no effect; nearly all actives have a fitted effect of over 60% in size
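Cells were plated at 1500 per well in reduced-serum medium with 10% FBS and left 2 h. Compound in DMSO was then added for 24 h at 37 °C. Reporter signal was read by luminescence after 10 min with luciferase detection reagent.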
SMN2 splice enh = qHTS Assay for Enhancers of SMN2 Splice Variant Expression | HEK293 SMN2-luciferase splicing reporter, luminescence, 30-36 h | Potency, µM (top dose mostly 46.1 µM), without a hit: at the top dose activity change, positive = activation, hits mostly activators | hit rate 2.8% among 210,000; note: % of control where 0% means no effect; nearly all actives have a fitted effect of over 55% in size
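HEK293 cells carry an SMN2 minigene-luciferase reporter in which exon 7 inclusion puts luciferase in frame. Cells were seeded at 2000 cells/well, attached for 10-12 hours, then exposed to compounds for 30-36 hours at 37C before ONE-Glo luminescence.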
FLuc counter = qHTS profiling assay for firefly luciferase inhibitor/activator using purifed enzyme and Km concentrations of substrates (counterscreen for miR-21 project). hit rate 6.9% among 360,000. Potency, µM (top dose mostly 57.5 µM), for the others: at the top dose activity change, negative = inhibition, hits mostly inhibitors. Luciferin 4-monooxygenase (Photinus pyralis), P08659. purified FLuc, Km substrates, luminescence inhibition. AID 588342, 2011;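 note: plate controls were vehicle for no effect and reference inhibitor for full effect; nearly all actives have a fitted effect of over 55% in size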
Target sequence (P08659 whole entry, looked up): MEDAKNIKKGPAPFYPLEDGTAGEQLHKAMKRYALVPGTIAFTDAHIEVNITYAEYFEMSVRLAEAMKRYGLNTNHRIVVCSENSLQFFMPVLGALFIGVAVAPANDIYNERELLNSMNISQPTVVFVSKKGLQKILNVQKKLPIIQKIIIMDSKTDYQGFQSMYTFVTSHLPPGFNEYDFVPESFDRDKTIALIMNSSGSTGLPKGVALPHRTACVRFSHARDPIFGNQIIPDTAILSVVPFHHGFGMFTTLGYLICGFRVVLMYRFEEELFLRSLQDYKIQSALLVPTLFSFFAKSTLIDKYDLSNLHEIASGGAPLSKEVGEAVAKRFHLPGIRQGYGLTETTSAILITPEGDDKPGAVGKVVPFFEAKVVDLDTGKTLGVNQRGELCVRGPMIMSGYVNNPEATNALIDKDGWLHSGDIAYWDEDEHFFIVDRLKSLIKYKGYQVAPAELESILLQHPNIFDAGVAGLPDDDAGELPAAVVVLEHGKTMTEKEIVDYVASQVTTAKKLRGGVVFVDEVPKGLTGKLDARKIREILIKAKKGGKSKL
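Purified P. pyralis luciferase, 10 nM final, with Km-level 10 uM D-luciferin and 10 uM ATP in 50 mM Tris acetate pH 7.5, 10 mM Mg acetate, 0.01% Tween-20, 0.05% BSA; 6-point qHTS titration about 60 µM downward; luminescence read.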
NPC1 prom act = qHTS Assay for NPC1 Promoter Activators; Potency, µM (highest dose often 9.22 µM), for inactives: at the highest dose activation, most hits filed as activators; Huh7 NPC1 promoter luciferase reporter, 24 h; hit rate 2.4% among 320,000; note: % of control where 0% means no effect; nearly all actives have a fitted effect of over 60% in size
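Compounds in DMSO were transferred onto Huh7 NPC1-luciferase reporter cells pre-incubated 2 h; after 24 h at 37 °C, Amplite reagent was dispensed and luminescence recorded 10 min later.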
ELG1 genotoxic = qHTS screen for small molecules that induce genotoxicity in human embryonic kidney (HEK293T) cells expressing luciferase-tagged ELG1. HEK293T ELG1-luciferase reporter, luminescence, 16 h. Potency, µM (series often up to 46 µM), for the others: top-dose activity change, positive = activation, actives largely listed as activators. hit rate 1.3% among 330,000. AID 504466, 2011; note: % of control where 0% means no effect; nearly all actives have a fitted effect of over 60% in size
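Screening used a luciferase reporter fused to human ELG1 in HEK293T cells. Luminescence was read on a CCD plate imager after 16 hr exposure and 30 min ONE-Glo incubation.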
Numbers without * were called inactive; ? = inconclusive; . = not tested or not shown; [ ] = another dose, or the depositor's remark. Shown are actives, neighbours in structure and some others; about 7.4% of the full set was active somewhere. Calls come from the whole dose curve; as a rule, active = well fitted curve in the direction sought with a large enough effect; inconclusive = small, poorly fitted or top-dose-only effect, or another doubt; inactive = no such curve, though single readings can be large; an effect the other way counts as inactive or inconclusive. Potency is the fitted concentration of half-maximal effect.

SMILES	Rab9 promoter act	SMN2 splice enh	FLuc counter	NPC1 prom act	ELG1 genotoxic
O=C(Nc1nc(-c2ccccn2)cs1)c1ccco1	10.0%	-85.3%	?	24.0%	?
CCOc1ccc(N=NC2C(=O)N(C(N)=S)N=C2C)cc1 (centres undefined)	3.98µM*	.	3.79µM*	2.82µM*	18.3µM*
COc1ccccc1NC(=O)c1ccc(-c2ccccc2F)o1	?	?	-8.2%[2.3 µM]	18.1%	7.6%
COc1cc(/C=c2\sc3n(c2=O)CCCN=3)ccc1O	-3.6%	-15.4%	?	26.2%	?
Cc1cc(NC(=O)CSc2cn(CCNC(=O)c3ccc(F)cc3)c3ccccc23)no1	-0.5%	-4.2%	16.9µM*	1.4%	0.0%
Cc1cc(-c2ccccc2)nc(N(C)N)c1S(C)(=O)=O	-4.0%	-9.3%	-2.8%	-3.5%	5.7%
COc1cccc2sc(Nc3nc(-c4ccccn4)cs3)nc12	?	.	12µM*	21.5%	9.3%
Cc1ccccc1N=C1Nc2ccccc2CS1	0.631µM*	12.6µM*	4.78µM*	1.41µM*	?
O=C(Nc1ccc2c(c1)OCO2)c1c(Cl)nc2sccn12	3.16µM*	?	?	?	?
COc1ccc(-c2nc(Cn3c(SCc4ccccc4F)nc4ccncc43)c(C)o2)cc1	12.4%	-12.7%	-13.8%	4.4%	?
COc1ccc2sc(NC(=O)c3ccco3)nc2c1	0.355µM*	?	0.757µM*	0.501µM*	?
Cc1ccn2c(c1)nc(=S)n2C(=O)c1ccco1	1.58µM*	17.8µM*	1.51µM*	3.98µM*	?
COc1ccc(-n2cc(C(=O)c3ccc4ccccc4c3O)cn2)cc1	9.7%	2.9%	-3.6%	-1.3%	-0.4%
COc1cccc(NC(=O)Cc2ccc3ccccc3c2)c1	15.6%	.	?	0.5%	-1.4%
Cc1c(C(=O)Nc2cccc([N+](=O)[O-])c2)cnn1-c1ccccc1	2.51µM*	.	9.53µM*	2.82µM*	?
O=C(O)/C=C/c1ccccc1[N+](=O)[O-]	1.7%	.	3.1%	-3.8%	-2.1%
CCOC(=O)c1[nH]c(C)c(/C(O)=C2\C(=O)C(=O)N(CCN(C)C)C2c2ccncc2)c1C (centres undefined)	-3.2%	12.2%	0.9%	-0.7%	1.7%
COc1cc(Nc2cc(C)nc3ncnn23)cc(OC)c1OC	-2.4%	14.1µM*	-0.8%	-1.4%	?
CCOc1ccc(-c2cc(CCCC(=O)Nc3cc(OC)ccc3OC)no2)cc1	-4.1%	-16.8%	6.01µM*	-3.6%	-8.8%
Cc1sc(-n2c(C)cc(/C=N/n3cnnc3)c2C)c(C#N)c1C	-5.2%	.	?	-6.0%	2.0%
Cc1ccc(-c2nn(-c3cccc(F)c3)cc2CNCc2cccnc2)o1	0.5%	.	19µM*	-0.8%	-6.4%
CCOc1ccc(CCNC(=O)c2cc(Nc3ccc(C)cc3C)nc3ccccc23)cc1OCC	.	-1.2%	?	.	.
O=C(NN=C1CCCCC1)Nc1ccccc1Cl	-5.4%	.	19µM*	2.2%	-1.6%
Cc1[nH]c2ccccc2c1C(=O)C(C)OC(=O)c1ccccc1NCCO (centres undefined)	10.0%	.	?	2.6%	7.6%
Cc1cccc(C(=O)O/N=C(/c2ccccc2)c2ccncc2)c1	-3.1%	-1.2%	?	-2.2%	-2.4%
SMILES	Rab9 promoter act	SMN2 splice enh	FLuc counter	NPC1 prom act	ELG1 genotoxic
O=C(N/N=C/c1cccnc1)c1cccc(Br)c1	20.5%	.	?	1.7%	4.7%
CCc1c(C)nc(SCC(=O)c2cccs2)c(C#N)c1C	?	15.8µM*	2.69µM*	3.16µM*	9.2µM*
NC(=O)C1=C[C@H](c2ccc3c(c2)OCO3)C[C@H](OCc2ccc(CO)cc2)O1	?	.	15.1µM*	?	?
COc1cc(/C=N/NC(=S)NCCN2CCOCC2)ccc1O	-11.1%	-3.7%	-15.1%	-0.3%	0.7%
COc1cc2[nH]c(C(=O)N3CCC(Cc4ccccc4)CC3)cc2c(OC)c1OC	-7.4%	.	23.9µM*	0.3%	-4.0%
O=C(C1CCOCC1)N1CCCC(N2CCN(c3ccc(F)cc3)CC2)C1 (centres undefined)	-9.9%	.	1.5%	11.6%	0.0%
O=C(CCCN1C(=O)NC2(CCCC2)C1=O)Nc1cccc(S(=O)(=O)N2CCOCC2)c1	1.9%	.	0.6%	3.7%	1.2%
COc1cc(/C=N\NC(=O)CC#N)ccc1OC/C=C/c1ccccc1	9.3%	.	1.0%	-1.6%	-2.8%
Cc1ccc(S(=O)(=O)NC(C)C(=O)NC(C)c2cccs2)cc1 (centres undefined)	0.3%	.	-0.7%	1.4%	3.2%
C/C=C/C1=Cc2ccccc2C(CC(=O)OC)N1C(=O)OC (centres undefined)	.	-10.1%[9.22 µM]	.	.	.
CCc1ccc(NC(=O)C2CCN(c3cc(C)nc4c(-c5ccc(Cl)cc5)c(C)nn34)CC2)cc1	.	-1.4%	-1.0%	.	.
CN(C)S(=O)(=O)c1cccc(C(=O)Nc2ccc(N3CCOCC3)cc2)c1	-4.0%	.	?	-1.9%	-2.2%
COc1ccc(-c2nc3c(c4c2C[C@H](c2ccccc2)OC4)CN(S(=O)(=O)c2ccc(NC(C)=O)cc2)CC3)c(C)c1	.	1.8%[9.22 µM]	.	.	.
O=C(/C=C/c1ccccc1)NCc1cccnc1	18.4%	.	-2.3%	-0.8%	6.3%
CCN(CC)c1ccc(/C=N/NC(=O)Nc2nonc2N)cc1	19.2%	?	13.5µM*	20.8%	1.8%
O=S(=O)(CCc1nc2ccccc2s1)c1ccc(Cl)cc1	-3.6%	-3.9%	1.7%	-3.9%	-0.8%
CC(CNC(=O)c1ccc2c(c1)nc1n2CCCCC1)c1ccccc1 (centres undefined)	.	.	21.3µM*	.	.
O=C(N/N=C/c1ccc2c(c1)OCO2)c1ccc(NC(=O)c2ccc(F)cc2)cc1	8.2%	.	-5.5%	0.3%	-0.2%
CCC(=O)Oc1ccc(C(=O)Nc2ccc([N+](=O)[O-])cc2)cc1	?	14.1µM*	-11.4%	2.82µM*	9.0%
Oc1ccccc1-c1nc(/C=C/c2ccccc2Cl)nn1-c1ccccc1	.	1.5%	6.01µM*	.	.
N#Cc1ccc(NC(=O)CCc2nc3ccccc3s2)cc1	-3.5%	8.8%	-11.1%	-0.1%	-3.5%
CCC1CN(C(=O)N2CCC(C(=O)NCCc3ccc(Cl)cc3)CC2)c2ccccc2O1 (centres undefined)	.	.	-8.5%	.	.
CCOC(=O)c1cnn(-c2ccccc2)c1NC(=O)c1cccs1	-4.2%	5.4%	8.5%	-1.1%	-1.8%
Cc1cccnc1NC(=S)Nc1ncccc1C	0.708µM*	.	13.5µM*	1.26µM*	?
Cn1ccc(NC(=O)Nc2ccc(Cl)cc2Cl)n1	?	14.1µM*	15.1µM*	?	?
COc1ccc(C)cc1NC(=O)Cn1cc(S(=O)(=O)N2CCC(C)CC2)c2ccccc2c1=O	.	3.4%	4.0%	.	.
Cc1ccccc1NC(=O)c1nnn(-c2ccc3c(c2)OCCO3)c1N	0.891µM*	.	6.01µM*	1.26µM*	4.9%
Cc1ccc(SCc2ccc(C(=O)N3CCCC3)cc2)cc1	?	?	16.9µM*	24.7%	13.4%
Cc1cn2c(=O)c(C(=O)NCc3ccc4c(c3)OCO4)cnc2s1	-0.7%	.	1.4%	-4.2%	4.8%
